Experimental data: PubChem BioAssay AID1850 (Southern Research Specialized Biocontainment Screening …, 2009)
The campaign covered roughly 310,000 compounds. About 1,000 (0.32%) were called active. The list is a sample of the results. Entries with a potency or affinity are not part of this list. A number with no mark means an inactive call. The rule behind the calls is not given here.

test: PhoP regulon inhibitors, Salmonella typhi PhoP promoter GFP reporter, confirmatory (AID 1850); settings: fluorescence, 4 h, at 50 µM, hits give high values;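 note: 0% = induced wells with vehicle and 100% = uninduced wells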

| Structure (SMILES) | inhibition |
| --- | --- |
| Cc1ccccc1NC(=S)NCC(c1cccnc1)N(C)C (configuration not stated) | 4.06% |
| CSc1ccc(CN2CCc3c([nH]c4ccccc34)C2)cc1 | 2.22% |
| Cc1cccc(CN2CCc3c([nH]c4ccccc34)C2)c1 | 8.05% |
| COc1ccccc1CN1CCc2c([nH]c3ccccc23)C1 | 3.76% |
| Clc1cccc(CN2CCc3c([nH]c4ccccc34)C2)c1 | 1.94% |
| O=C(C1CCCN(S(=O)(=O)c2cccc3nonc23)C1)N1CCC(Cc2ccccc2)CC1 (configuration not stated) | -9.59% |
| CS(=O)(=O)c1ccc(Cl)c(C(=O)NC2CCSc3ccccc32)c1 (configuration not stated) | 12.6% |
| COc1ccccc1/C=N/NC(=O)c1ccc(-c2ccccc2)cc1 | -0.08% |
| COc1ccc(C2CC(=O)C3=C(C2)Nc2ccccc2NC3c2coc3ccccc3c2=O)cc1OC (configuration not stated) | -2.61% |
| Cc1cc(Nc2ccc(C)c(C)c2)c2ccccc2n1 | -4.07% |
| COc1ccc(/C=N/Nc2cc(C)nc3ccc(OC)cc23)c(OC)c1 | 0.09% |
| COc1cccc2c(N/N=C/c3ccccc3)cc(C)nc12 | 0.63% |
| COc1ccc2nc(C)cc(N/N=C/c3ccc(F)cc3)c2c1 | -3.4% |
| CC(=O)c1ccc(Nc2cc(C)nc3c(C)cc(C)cc23)cc1 | 7.05% |
| Cc1ccc(Nc2cc(C)nc3ccccc23)c(C)c1 | 10.4% |
| COc1ccc(Nc2cc(C)nc3c(C)cccc23)cc1OC | -3.72% |
| Cc1ccc2nc(C)cc(N/N=C/c3cccc(O)c3)c2c1 | -4.26% |
| CCCCOc1ccc(NC(=O)C(=O)NCCCn2ccnc2)cc1 | -4.73% |
| CC[C@H](C)[C@@H]1NC(=O)c2cc([N+](=O)[O-])cc(F)c2NCCCC[C@@H](C(N)=O)NC(=O)[C@H](CCCCN)NC1=O | 1.42% |
| CCOc1ccc(CNc2nnnn2C)cc1OC | -3.66% |
| COc1ccc(NS(=O)(=O)c2cccc(NC(=O)NCCCl)c2)cc1 | -19.5% |
| CC(=O)Nc1ccc(/C=N/N2C(=O)NC(C)(c3ccc(OC(F)F)cc3)C2=O)cc1 (configuration not stated) | -10% |
| Cc1ccc(NC(=O)CSCC(=O)Nc2ncc3c(n2)CC(c2ccco2)CC3=O)cc1 (configuration not stated) | 2.49% |

| Structure (SMILES) | inhibition |
| --- | --- |
| CCOc1cc(/C=C2\CCCC(C(=O)C(F)(F)F)=C2O)ccc1O | -4.72% |
| CN(CC(=O)Nc1cccc(F)c1)C(=O)c1ccncc1 | -3.54% |
| CCOC(=O)N1CCN(C2CCCN(C(=O)c3ccccc3SC)C2)CC1 (configuration not stated) | 4.8% |
| O=C(COc1ccccc1C(=O)c1cnn(-c2ccccc2)c1)Nc1ccccc1 | -4.89% |
| COc1cc(OC)cc(C(=O)NNC(=O)c2ccc(S(=O)(=O)N(C)c3ccccc3OC)cc2)c1 | 15.6% |
| COc1cccc2c(N/N=C/c3ccc(O)c(O)c3)cc(C)nc12 | -4.34% |
| COc1ccc(Nc2cc(C)nc3ccccc23)cc1 | 13.4% |
| Cc1cc(N/N=C/c2ccc(O)cc2O)c2ccccc2n1 | -3.45% |
| Cc1cc(N/N=C/c2ccc(N(C)C)cc2)c2ccccc2n1 | 0.75% |
| Cc1cc(N/N=C/c2ccccc2O)c2ccccc2n1 | -0.61% |
| Cc1cccc(Nc2cc(C)nc3ccccc23)c1 | 5.71% |
| Cc1cccc(N2C(=O)C(Oc3ccc(Cl)cc3Cl)C2C(=O)O)c1C (configuration not stated) | -8.69% |
| Cc1nnc(Cn2cnc3c2c(=O)n(C)c(=O)n3C)o1 | 6.26% |
| O=C(COc1ccc(/C=N/NC(=O)c2ccncc2)cc1)Nc1ccccc1 | -0.13% |
| CCOC(=O)c1c(-c2ccccc2)oc2ccc(OCC)cc12 | -1.51% |
| CCOC(=O)c1c(-c2ccccc2)oc2ccc(OCC(O)CN(C)C)cc12 (configuration not stated) | -1.17% |
| Cc1ccc(-n2ncc3c(SCc4ccccn4)ncnc32)c(C)c1 | -1.44% |
| c1ccc(Cn2ccc(-c3cnc(-c4ccccc4)s3)n2)cc1 | 9.82% |
| Nc1[nH]ncc1-c1ccc(Cl)cc1 | 9.56% |
| Nc1[nH]ncc1-c1ccc(F)cc1 | -6.64% |
| CCc1nnc(NC(=O)Nc2ccccc2OC)s1 | 1.12% |
| COc1ccc(N2CC(C(=O)Nc3ccc([N+](=O)[O-])cc3Br)CC2=O)cc1 (configuration not stated) | 6.01% |
| CCc1ccc(N2CC(C(=O)N/N=C/c3ccccc3)CC2=O)cc1 (configuration not stated) | -5.31% |

| Structure (SMILES) | inhibition |
| --- | --- |
| COc1ccc(N2CC(C(=O)N/N=C/c3ccc([N+](=O)[O-])cc3)CC2=O)cc1 (configuration not stated) | 0.01% |
| CCc1ccc(N2CC(C(=O)N/N=C/c3cccc([N+](=O)[O-])c3)CC2=O)cc1 (configuration not stated) | -13.7% |
| Cc1cc(C(=O)N/N=C/c2cc(Cl)cc([N+](=O)[O-])c2O)c2ccccc2n1 | 15.1% |
| O=C(N/N=C/c1cc(Cl)cc([N+](=O)[O-])c1O)NC12CC3CC(CC(C3)C1)C2 | 7.74% |
| COc1ccccc1/C=N/NC(=O)c1cccc(NC(=O)c2ccccc2C)c1 | 8.56% |
| CC(C)(C)N/N=C/c1cc(Cl)cc([N+](=O)[O-])c1O | -7.27% |
| CCCCNC(=O)CCn1c(=O)c2ccccc2n(Cc2ccc(Cl)cc2)c1=O | 5.58% |
| CCOC(=O)C(C)Oc1cccc2c(=O)n(CC(=O)N3CCCc4ccccc43)ccc12 (configuration not stated) | 2.67% |
| COc1ccc(Cn2c(=O)oc3ccc(C)cc32)cc1 | 10.7% |
| O=C(CSc1ccccc1)Nc1ccc(N2CCOCC2)c(F)c1 | -2.5% |
| Cc1ccc(CC2C(=O)N(C)C(=O)N(C)C2=O)s1 | 5.58% |
| CCOc1ccc(N(CC(=O)Nc2ccc(OC)cc2)S(=O)(=O)c2c(C)[nH]c(=O)[nH]c2=O)cc1 | -6.24% |
| NCCc1nnc(SCC(N)=O)o1 | -11.5% |
| O=C(N/N=C/c1cccc([N+](=O)[O-])c1)c1cccc2cc[nH]c12 | -2.43% |
| Cc1ccccc1NC(=O)CCC(=O)N/N=C/c1cc([N+](=O)[O-])ccc1O | -5.84% |
| O=[N+]([O-])c1cc(Cl)cc(/C=N/NC(=S)Nc2cc(S(=O)(=O)N3CCOCC3)ccc2Cl)c1O | -3.6% |
| O=C(N/N=C/c1cc([N+](=O)[O-])ccc1O)C1C2CCCCC21 (configuration not stated) | -4.14% |
| O=C(N/N=C/c1ccc([N+](=O)[O-])cc1)c1cccc2cc[nH]c12 | 20.2% |
| Cc1ccc(NC(=O)CCC(=O)N/N=C/c2cc([N+](=O)[O-])ccc2O)cc1 | -3.42% |
| O=S(=O)(c1ccc(NC(=S)N/N=C/c2ccc(O)c(O)c2)cc1)N1CCOCC1 | 9.73% |
| O=C(N/N=C/c1cc([N+](=O)[O-])ccc1O)C1CCCCC1 | -0.28% |
